Where “and” joins values, the source holds several entries; their conditions need not be identical. Identical values can stand only once. Inconclusive results are not listed. Calls of active or inactive are those of the source. Calls come from the whole dose curve; as a rule, active = well fitted inhibition curve with a large enough effect; inconclusive = small, poorly fitted or top-dose-only effect; inactive = no such curve, though single readings can be large or run the other way.
Potency is the fitted concentration of half-maximal effect.

Sequence of Cytochrome P450 3A4 (Homo sapiens) (P08684 whole entry, looked up): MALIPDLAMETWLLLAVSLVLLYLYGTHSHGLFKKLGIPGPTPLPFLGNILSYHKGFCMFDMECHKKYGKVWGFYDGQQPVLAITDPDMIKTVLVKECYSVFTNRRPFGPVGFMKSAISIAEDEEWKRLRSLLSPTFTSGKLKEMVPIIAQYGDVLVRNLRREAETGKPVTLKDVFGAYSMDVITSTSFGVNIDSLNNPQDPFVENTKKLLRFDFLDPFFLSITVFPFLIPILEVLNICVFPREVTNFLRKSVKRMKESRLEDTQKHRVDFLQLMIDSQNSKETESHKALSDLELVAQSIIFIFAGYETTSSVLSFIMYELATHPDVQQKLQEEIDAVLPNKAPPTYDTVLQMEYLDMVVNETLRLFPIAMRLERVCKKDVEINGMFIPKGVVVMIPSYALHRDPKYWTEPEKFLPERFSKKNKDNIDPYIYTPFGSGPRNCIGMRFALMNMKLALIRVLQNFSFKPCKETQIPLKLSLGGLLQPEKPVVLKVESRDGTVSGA

The assay concerns the target Cytochrome P450 3A4 (Homo sapiens) (UniProt P08684). Description: qHTS Assay for Inhibitors and Substrates of Cytochrome P450 3A4 (AID 884). Note: nearly all actives have a fitted effect of over 50% in size. The following applies: recombinant CYP3A4, Luciferin-PPXE luminescence; series mostly up to 57.1 µM. A digest of the protocol: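 Luminescent readout of luciferin produced by CYP3A4 (20 nM) dealkylation of Luciferin-PPXE, 25 uM (its KM). NADPH-driven reaction ran 60 min at RT after 10 min compound preincubation; data scaled to 57 uM ketoconazole as 100% inhibition.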
With `C=CCc1cccc(C2C(C)CCC3C(=O)N4C(Cc5c([nH]c6ccccc56)C4c4cc(OC)c(OC)c(OC)c4)C(=O)N32)c1` (stereo not given), the Potency was 3.98 µM (active).
In the case of `COc1ccc(O[C@H]2C=C[C@@H](c3ccccc3)O[C@@H]2CO/N=C(\C)CCN2CCCCc3nc(C)c(C)cc32)cc1`, the Potency was 3.98 µM (active).
Regarding `COc1ccc(O[C@H]2C=C[C@@H](c3ccccc3)O[C@H]2COC(=O)CC/C(C)=N\O[C@@H](C)c2cn([C@H]3COC[C@H]3O)nn2)cc1`, the Potency was 3.98 µM (active).
With `COC(=O)C[C@@H]1O[C@H]1[C@H](C)[C@@H](OC)C(C)C` the figure was 3.98 µM (active).
With `COC(=O)C/C=C\[C@@H](C)[C@@H](/C=N\OC[C@@H]1O[C@H](c2ccccc2)C=C[C@@H]1Oc1ccc(OC)cc1)NS(=O)(=O)c1ccc(C)cc1` the figure was 5.01 µM (active); with `C=CC(C1=CC(=O)C(OC)=CC1=O)c1ccc(OC)cc1` (stereo not given), 25.1 µM (active); with `CC(=O)OCC1OC(c2ccc3c(c2)OCO3)C=CC1OC(C)=O` (stereo not given), 3.98 µM (active).
Turning to `COc1ccc(O[C@H]2C=C[C@@H](c3ccccc3)O[C@@H]2CO/N=C(\C)CCN2CCCc3nc(C)c(C)cc32)cc1`, the Potency is 3.16 µM (active).
For `O=C1C=CC(=C(c2ccc(O)cc2)c2ccc(O)cc2)C=C1`, the Potency is 20 µM (active).
With `C=C(C)C(O)/C=C/c1cccc(OC)c1` (stereo not given) the figure was 3.98 µM (active).
Consider `C=CC[C@@H]1C=C[C@H](Oc2ccc(C)cc2)[C@H](COC(=O)NCc2cccc3ccccc23)O1`, for which the Potency was 3.16 µM (active).
For `COc1ccc(O[C@H]2C=C[C@@H](c3ccccc3)O[C@H]2COC(=O)CC/C(C)=N\O[C@@H](C)CN2CCCCc3nc(C)c(C)cc32)cc1`, the Potency is 3.98 µM (active).
With `COc1cc(OC)c2c(OC)c(-c3ccc4c(c3)OCO4)c(=O)oc2c1` the figure was 2.51 µM (active); with `COc1ccc(O[C@H]2C=C[C@@H](c3ccccc3)O[C@H]2COC(=O)CC/C(C)=N/O[C@@H]2O[C@H](COC(C)=O)[C@H](OC(C)=O)[C@H](OC(C)=O)[C@H]2OC(C)=O)cc1`, 5.01 µM (active).
With `COc1ccc(O[C@H]2C=C[C@@H](c3ccccc3)O[C@H]2CO/N=C\C[C@@H]2C=C[C@H](OC(C)=O)[C@H](COC(C)=O)O2)cc1` the figure was 3.98 µM (active); with `CCO[C@H](c1cc(OC)cc([N+](=O)[O-])c1OC)[C@H](C)/C=C\CC(=O)OC`, 3.98 µM (active).
The value for `COc1cc2c(cc1OC)-c1c(oc3cc(O)cc(O)c3c1=O)CO2` was 10 µM (active); that for `OCC1OC(c2ccc3c(c2)OCO3)C=CC1Oc1cc(Cl)cc(Cl)c1` (stereo not given) was 0.316 µM (active).
`C=CCOC(=O)C(C(C)=O)C(NC(=O)OC)c1ccc(F)cc1` (stereo not given): the Potency is 3.16 µM (active).
The value for `COC(=O)C/C=C\[C@@H](C)[C@@H](/C=N\OC[C@@H]1O[C@H](c2ccccc2)C=C[C@@H]1Oc1ccc(OC)cc1)OC` was 3.16 µM (active); that for `COc1cc(O)c(C(=O)/C=C/c2ccc(O)c(OC)c2)c(OC)c1` was 7.94 µM (active).
The value for `CCCNC(=O)OC[C@@H]1O[C@H](CCO/N=C\[C@@H](C)[C@H](OCc2ccccc2)C(C)C)C=C[C@@H]1Oc1ccc(OC)cc1` was 3.98 µM (active); that for `COc1ccc(C#CC2C=CC(Oc3cc(C)cc(C)c3)C(CO)O2)cc1` (stereo not given) was 1.58 µM (active).
The value for `COc1ccc(/C=C/N(CCc2ccc(OC)c(OC)c2)C(=O)C(F)(F)F)cc1` was 2 µM (active).
For the compound `C/C=C/OC(=O)NC(c1ccccc1)[C@@]1(C(=O)OCC)CCCC1=O` (stereo not given in full), the Potency was 0.0158 µM (active).
With `COc1ccc2c(c1)OC/C(=C/c1ccc(OC)c(OC)c1)C2=O` the figure was 7.94 µM (active).
For `C=CCC1C=CC(Oc2ccc(OC)cc2)C(COC(=O)c2ccc(Br)cc2)O1` (stereo not given), the Potency is 3.16 µM (active).
With `COc1cccc([C@@H]2Oc3ccc(OC)cc3/C(=N/OC[C@@H](O)COCc3ccco3)[C@@H]2O)c1` the figure was 3.16 µM (active).
The value for `COCOc1ccc(Br)cc1C(=O)[C@H]1O[C@H]1c1cccc(OC)c1` was 3.98 µM (active); that for `CCCCC#CC1C=CC(Oc2ccc(OC)cc2)C(CO)O1` (stereo not given) was 3.16 µM (active).
For `C[C@@H](c1ccccc1)N1C(=O)[C@H]2[C@H]3[C@H](O)[C@H](O)C/C(=N/OC[C@@H](O)COCc4ccco4)[C@@H]3CC[C@@H]2C1=O`, the Potency was 3.16 µM (active).
The value for `Cc1ccc(S(=O)(=O)N[C@H]2COC(=O)[C@@H](Cc3ccccc3)NC(=O)[C@@H](C)COC(=O)C/C=C\[C@@H]2C)cc1` was 3.98 µM (active); that for `CC1(C)C(=O)C=C[C@@]2(C)C1C=C[C@@]1(C)C2CC[C@@]2(C)C(c3ccoc3)OC(=O)C3OC312` (stereo not given in full) was 7.94 µM (active); that for `COc1cccc(-c2cc(=O)c3ccc(OC)cc3o2)c1` was 7.94 µM (active).
With `COc1ccc(O[C@H]2C=C[C@@H](c3ccccc3)O[C@H]2CO/N=C2/[C@H]3O[C@@H]3[C@@H](O)[C@H]3[C@H]2CCn2c(=O)n(-c4ccccc4)c(=O)n23)cc1` the figure was 3.16 µM (active).
With `COc1cccc([C@@H]2Oc3ccc(OC)cc3/C(=N/O[C@@H](C)c3cc(-c4c(C)cc(C)cc4C)no3)[C@@H]2O)c1` the figure was 1.58 µM (active).
Consider `COc1cc(OC)c2c(=O)c(-c3ccc4c(c3)OCO4)coc2c1`, for which the Potency is 6.31 µM (active).
With `CCCNC(=O)OC[C@@H]1O[C@H](CCO/N=C2\c3cc(OC)ccc3O[C@H](c3cccc(OC)c3)[C@H]2O)C=C[C@@H]1Oc1ccc(OC)cc1` the figure was 5.01 µM (active).
With `COC(=O)[C@@H]1CC[C@H](C)[C@@H](c2ccc(C)cc2)N1C(=O)c1ccc(/C=N\O[C@@H](C)c2cn([C@H](CO)Cc3ccccc3)nn2)cc1` the figure was 1.26 µM (active) and 3.16 µM (active); with `CC(C)(C)c1ccc(OC2C(O)COC2/C=C/C#Cc2ccccc2)cc1` (stereo not given), 3.16 µM (active) and 3.98 µM (active).

The values above are taken from PubChem BioAssay (NCATS).
